Assay results as given in the supplement of paper PMC11219838.
A number with no mark means an inactive call.

The compounds below were run on Caenorhabditis elegans L1 (N2) (assay: survival and reproduction score of C. elegans L1 (0: 0-10 living worms, 1: 11-20, 2: 21-50, 3: >50, 4: overgrown) (score 0-4); higher = more worms, less nematicidal, active = 1 or less; extreme values may be limits of the assay). Conditions: 60 µM; 6 days; temperature: 20 °C.
Summary of the method: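 Compound was pinned to a final 60 µM (0.6% v/v DMSO) into 96-well wells, each holding about 20 synchronized C. elegans N2 L1s and E. coli HB101 in liquid NGM. After 6 days of shaking at 200 rpm and 20 °C in sealed plates, the worms in each well were examined. The ordinal readout of survival and reproduction, based on living worms per well, was assessed under a dissection microscope. On this scale 0 meant 0–10 worms and 4 meant overgrown, starved wells, and two biological replicates were averaged.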

SMILES | survival and reproduction score
Clc1ccc(OCc2nc(-c3cccnc3)no2)c(Cl)c1 | 4
COc1ccc(-c2noc(COc3ccc(Cl)cc3Cl)n2)cc1 | 4
Cc1cccc(-c2noc(-c3ccc(Br)cc3)n2)c1 | 4
Ic1ccccc1-c1nc(-c2cccnc2)no1 | 3.5
COc1ccccc1OCc1nc(-c2ccc(Br)cc2)no1 | 4
CSc1ccccc1-c1nc(-c2cccnc2)no1 | 4
Cc1nc(CSc2nnc(-c3ccc(Cl)cc3)o2)cs1 | 4
Cc1ccc(-c2noc(COc3ccc(Br)cc3)n2)cc1 | 4
O=C(CSc1nnc(-c2ccccc2Cl)o1)Nc1ccc(Br)cn1 | 4
Brc1ccc(CSc2nnc(-c3cccnc3)o2)cc1 | 4
CNC(=O)c1ccccc1-c1nc(-c2ccccc2Cl)no1 | 4
c1ccc(-c2noc(COc3cccc4ccccc34)n2)nc1 | 4
Cc1ccc(-c2nnc(SCc3c(C)cc(C)cc3C)o2)cc1 | 4
O=C(c1ccccc1-c1nc(-c2ccc(F)cc2)no1)N1CCCC1 | 4
N#Cc1cccc(CSc2nnc(-c3ccncc3)o2)c1 | 4
Cc1cc(OCc2nc(-c3ccncc3)no2)ccc1Br | 4
Cc1ccc(-c2nc(-c3ccccc3)no2)cc1 | 0.5 (active)
Cc1cccc(-c2nnc(SCC(=O)Nc3ccc(Br)c(C)c3C)o2)c1 | 4
COC(=O)c1ccc(CSc2nnc(-c3ccncc3)o2)cc1 | 4
Cc1ccc(-c2nc(-c3ccccn3)no2)cc1C | 3.5

SMILES | survival and reproduction score
Cc1ccc(-c2noc(CSc3nc(C)cc(C)n3)n2)cc1 | 4
Cc1cccc(-c2noc(COc3ccc(Cl)cc3C)n2)c1 | 4
COc1ccc(C(=O)CSc2nnc(-c3cccc(Br)c3)o2)cc1 | 4
COc1ccc(-c2noc(CSc3nc(C)cc(C)n3)n2)cc1 | 4
COc1ccc(-c2noc(COc3ccc(C)cc3Br)n2)cc1 | 4
Cc1ccc(-c2nc(-c3cccc(C(F)(F)F)c3)no2)cc1 | 3.5
Cc1cc(Br)ccc1OCc1nc(-c2ccncc2)no1 | 4
Cc1ccc(OCc2nc(-c3cccnc3)no2)cc1C | 4
Clc1ccc(-c2nc(-c3ccncc3)no2)cc1Cl | 4
CCOc1ccccc1-c1nc(-c2ccc(NC(=O)CCc3ccc(OC)cc3)cc2)no1 | 4
COc1ccccc1NC(=O)CSc1nnc(-c2ccccc2)o1 | 3.5
Cc1ccccc1OCc1nc(-c2cccc(NC(=O)c3ccco3)c2)no1 | 4
Cc1cc(Br)ccc1OCc1nc(-c2ccccn2)no1 | 4
O=C(CSc1nnc(-c2ccccc2)o1)Nc1ccc(Br)cc1F | 4
O=C(CSc1nnc(-c2ccco2)o1)Nc1cccc(Cl)c1Cl | 4
Cc1ccc(NC(=O)CSc2nnc(-c3ccncc3)o2)cc1Cl | 4
COc1ccc(-c2noc(-c3ccc(Cl)cc3)n2)cc1 | 3
Cc1ccc(-c2noc(-c3ccccc3OCC(N)=O)n2)cc1 | 4
Clc1ccc(CSc2nnc(-c3ccc(Cl)cc3)o2)cc1 | 4
